# The entries come from a sample that favours hits as a whole.
# Cruzain inh noDet: inhibitors of Trypanosoma cruzi cruzain without detergent | P25779 | purified cruzain, Z-FR-AMC fluorescence, no detergent | Potency, µM, for inactives: max response, negative = inhibition, hits mostly inhibitors | 200,000 tested, 2.3% active | AID 1476;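 also: potency is read from the fitted curve at half-maximal effect; plate controls were enzyme without inhibitor for no effect and buffer without enzyme for full effect; nearly all actives have a fitted effect of over 40% in size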
# Target sequence (P25779 123-467 limits assumed): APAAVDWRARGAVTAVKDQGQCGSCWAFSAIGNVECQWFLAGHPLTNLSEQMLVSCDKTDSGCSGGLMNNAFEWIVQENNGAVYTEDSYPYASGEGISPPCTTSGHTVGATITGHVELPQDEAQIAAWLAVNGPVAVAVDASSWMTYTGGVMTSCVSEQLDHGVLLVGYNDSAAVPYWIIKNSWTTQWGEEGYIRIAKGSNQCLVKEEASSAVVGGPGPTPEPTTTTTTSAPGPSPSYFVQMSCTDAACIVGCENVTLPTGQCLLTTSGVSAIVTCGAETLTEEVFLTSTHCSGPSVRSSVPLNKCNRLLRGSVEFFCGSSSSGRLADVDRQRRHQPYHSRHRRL
#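 Purified cruzain at 1.5 nM, pre-incubated 15 min with compound at room temperature in 100 mM sodium acetate pH 5.5, 5 mM DTT, 0.00005% Triton X-100. Reaction started with 2 uM Z-FR-AMC; AMC fluorescence increase over 60 s gives rate.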
# Cruzain inh Det: inhibitors of Trypanosoma cruzi cruzain with detergent; Potency, µM, for the others: max response, negative = inhibition, hits mostly inhibitors; 200,000 tested, 0.43% active; AID 1478; purified cruzain, Z-FR-AMC fluorescence, 0.01% Triton;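 also: potency is read from the fitted curve at half-maximal effect; plate controls were neutral wells for no effect and buffer without enzyme for full effect; nearly all actives have a fitted effect of over 40% in size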
#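 15 min RT preincubation of 1.5 nM cruzain with compound, then 2 uM Z-FR-AMC added; kinetic AMC fluorescence, 60 s delta. Triton X-100 0.01%, pH 5.5.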
# NS1 function inh: blocks influenza NS1 protein function; Potency, µM (top dose mostly 46.1 µM), without a hit: top-dose activity, positive = more growth; 270,000 tested, 0.4% active; calls by dose curve; also: potency is read from the fitted curve at half-maximal effect; actives are rising curves; nearly all actives have a fitted effect of over 50% in size
#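 In this qHTS, NS1 from influenza A is expressed in budding yeast, where it slows growth. Cells are switched from glucose to 2% galactose medium (pH 6.0, -URA), treated with compound, and growth recovery is read at OD600.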
# Flu NS1 inh: influenza NS1 function inhibition validation; shares compounds with NS1 function inh; influenza NS1 function cell assay, 15-point titration; activity change, negative = inhibition, % at 32.9 µM; 1,400 tested, under 10 active; AID 492980; calls by dose curve; also: 0% is about no effect
# * hit, by the source's call; ? = inconclusive; · = not tested or not shown. Unless noted, calls follow the shape of the dose curve; as a rule, active = well fitted curve in the direction sought with a large enough effect; inconclusive = small, poorly fitted or top-dose-only effect, or another doubt; inactive = no such curve, though single readings can be large; an effect the other way counts as inactive or inconclusive.
SMILES,Cruzain inh noDet,Cruzain inh Det,NS1 function inh,Flu NS1 inh
O=C(c1cccc(F)c1)N1CCC[C@@]2(CCN(c3ccccn3)C2)C1,-1.0%,1.4%,·,·
O=C1C(c2ccncc2)=C(O)c2ccccc21,-5.6%,-4.7%,0.251µM*,-3.2
CC(=O)Nc1ccc(S(=O)(=O)NCC(=O)OCC(=O)c2cc(C)n(-c3ccc4c(c3)OCO4)c2C)cc1,?,-3.7%,13.1%,·
O=C(COC(=O)C(Cc1c[nH]c2ccccc12)NC(=O)c1ccc(Br)cc1)c1ccc(Cl)cc1 (stereo not given),?,-0.8%,·,·
N#CC1=C(S)N=C(N)C(c2nc(-c3ccccc3)cs2)C12CCCC2 (stereo not given),?,-0.8%,21.9%,·
CCOc1cc(NC(=S)Nc2cccc(OC)c2)c(OCC)cc1NC(=O)c1ccc(C)cc1,?,-1.3%,?,·
CCOc1ccc(N2CC(NC(=O)c3ccc(S(=O)(=O)N4CCCCC4)cc3)CC2=O)cc1 (stereo not given),-3.7%,0.8%,·,·
CC(C)c1noc(-c2ccccc2OCC(=O)Nc2ccc([N+](=O)[O-])cc2)n1,11.3%,-4.6%,·,·
O=c1[nH]c(=S)n(-c2ccc(Br)cc2)c(O)c1C=Nc1ccc(N2CCOCC2)cc1,10.3%,-10.2%,7.94µM*,5.9
CCC(C)C(=O)O[C@H]1C[C@@H](C)C=C2C=C[C@H](C)[C@H](CC[C@@H]3C[C@@H](O)CC(=O)O3)C21 (stereo not given in full),?,-3.7%,·,·
Cc1c(OC(C)C(=O)N[C@H](C(=O)O)c2ccccc2)ccc2c3c(c(=O)oc12)CCCC3 (stereo not given in full),·,·,10µM*,-5.4
Cc1cc(NC(=O)c2cccc(S(=O)(=O)N(C)C)c2)n(-c2ccccn2)n1,?,7.1%,12.6µM*,-15.2
Cc1ccc(-n2nc(C)c3c(C(=O)Nc4ccc(Br)c(C)c4)cc(C)nc32)cc1,-5.0%,-1.2%,·,·
COc1ccc2c(c1)O[C@@H](c1ccc3c(c1)OCO3)[C@H](OC(=O)NCCOc1ccccc1)C2=O,-9.9%,-3.9%,·,·
CC(/C=N/NC(=O)Cc1cccs1)=C\c1ccccc1,-8.8%,-5.1%,-1.4%,·
CC(OC(=O)CCCCCN=C1NS(=O)(=O)c2ccccc21)C(=O)Nc1cc(Cl)cc(Cl)c1 (stereo not given),11.9%,-1.7%,12.6µM*,5.8
COc1ccc(Cn2c(=O)c3oc4ccccc4c3n(Cc3ccc(F)cc3)c2=O)cc1,-0.6%,-1.0%,·,·
O=c1[nH]c2ccc(Cl)cc2c(O)c1-c1ccccc1,0.2%,0.6%,-3.9%,·
O=C(c1ccco1)N1CCC2(CC1)CN(c1ccccn1)C2,12.1%,5.8%,·,·
NSc1nc(N)c2nc(-c3ccccc3)c(-c3ccccc3)nc2n1,·,·,18.6%,·
O=C(O)CC1=C(O)C(=O)N(c2ccccc2)C1c1ccc(Br)cc1 (stereo not given),-6.7%,0.7%,7.94µM*,26.2
O=C1C(Cl)=C(Sc2nnc3c4ccccc4c4ccccc4c3n2)C(=O)c2ccccc21,-20.5%,-13.8%,3.1%,·
C=C1C2(C(=O)NCc3ccco3)CCC(C2)C1(C)C (stereo not given),-10.4%,4.7%,0.5%,·
CCC(=O)Nc1cc(-c2cc3ccccc3oc2=O)ccc1OC,·,·,-12.2%,·
CC(C)(C)NC(=O)Cn1nnnc1-c1nonc1N,-11.5%,2.2%,?,18.8
SMILES,Cruzain inh noDet,Cruzain inh Det,NS1 function inh,Flu NS1 inh
O=C(Cc1c(F)cccc1Cl)OCN1C(=O)c2ccccc2C1=O,·,·,2.24µM*,-6.4
CCOc1ccccc1Nc1sc(C(=O)c2ccccc2)c(N)c1S(=O)(=O)c1ccc(C)cc1,?,2.2%,·,·
Cn1c(=O)cc(OCC(=O)NCCCN2CCN(Cc3ccccc3)CC2)c2ccccc21,3.2%,1.5%,11.2µM*,-7.8
Cc1ccccc1OCCCCn1nnc2sc3c(c2c1=O)CCC(C)C3 (stereo not given),4.1%,-0.5%,·,·
C[C@@H]1CC[C@H]2[C@H](C)C3[C@H](C[C@H]4[C@@H]5CC=C6C[C@@H](O)CC[C@@]6(C)[C@@H]5C[C@@H](O)[C@]34C)N2C1 (stereo not given in full),-6.3%,-2.7%,-5.5%,·
CCOC(=O)C1=C(C)Nc2sc(C(=O)c3ccc(C)cc3)c(N)c2C1c1ccc(C(=O)OC)cc1 (stereo not given),?,-1.0%,10µM*,26.8
COc1ccc(C(=O)/C=C/c2cn(CC(O)CN3CCc4ccccc43)c3ccccc23)cc1OC (stereo not given),-25.7%,-4.6%,·,·
CSSC,-4.8%,0.7%,·,·
CCc1ccc(S(=O)(=O)c2nnn(-c3ccc(F)cc3)c2N)cc1,-27.9%,-5.8%,·,·
CCC(=O)N1N=C(c2cccs2)CC1c1ccc(OC)cc1 (stereo not given),·,·,4.1%,·
COc1ccc(S(=O)(=O)N2CCN(C3CCCCCCC3)CC2)cc1,-4.7%,5.8%,3.2%,·
CC(C)(C)NC(=O)CSc1nc(O)cc(=O)n1-c1ccccc1F,4.8%,-2.5%,?,·
C/C=C/C1=CC2=CC(=O)C(C)(OC(=O)c3c(C)cc(O)cc3O)C(=O)C2=CO1 (stereo not given),-3.8%,0.1%,·,·
CCOc1ccc2[nH]c(=O)c(CN(Cc3ccco3)Cc3nnnn3Cc3ccccc3)cc2c1,17.4%,-7.4%,-22.2%,·
C=CCN(c1ccccc1OC)S(=O)(=O)c1cccc(C(=O)OCC(=O)c2c[nH]c3ccccc23)c1,-26.9%,-2.8%,-26.6%,·
CC1=C(C(=O)Nc2ccc(Cl)cc2)C(c2ccccc2)n2ncc(C(=O)Nc3ccccc3)c2N1 (stereo not given),?,-10.1%,·,·
CC(=O)N=c1n(C)c2ccccc2n1CCOc1ccccc1,5.4%,0.4%,?,-6.1
O=C(NCc1cccnc1)c1nn(-c2ccc(F)cc2)nc1CO,-12.8%,-3.4%,·,·
COc1ccc(-c2nn(-c3ccccc3)cc2/C=C2/SC(=S)N(CCC(=O)O)C2=O)c(C)c1,·,·,11.2µM*,?
CCC1c2ccc(C)n2CCN1C(=O)Nc1ccccc1OC (stereo not given),-5.0%,-1.0%,15.8µM*,2.9
Cc1ccc(NC(=O)COC(=O)c2ccc3c(c2)OCO3)cc1S(=O)(=O)N1CCCCC1,?,-1.8%,10µM*,6.4
COC(=O)[C@@]1(Cc2ccc(OC)cc2)[C@H]2c3cc(C(=O)N(C)C)n(CCc4c[nH]c5ccc(O)cc45)c3C[C@H]2CN1C(=O)c1ccccc1,?,-2.7%,·,·
Cc1[nH][nH]c(=O)c1C(c1c(C)[nH][nH]c1=O)c1cn(Cc2cccc3ccccc23)c2ccccc12,-0.4%,1.9%,12.6µM*,-11.1
COc1ccc(C(C)=O)cc1COc1cccnc1[N+](=O)[O-],·,·,?,-5.8
COc1ccccc1C(=O)Nc1cccc(OCc2cc(=O)n3ccccc3n2)c1,12.7%,4.5%,·,·
SMILES,Cruzain inh noDet,Cruzain inh Det,NS1 function inh,Flu NS1 inh
Cc1cccc2cc(CN(Cc3cccs3)C(=S)NCC3CCCO3)c(=O)[nH]c12 (stereo not given),3.1%,-8.3%,-2.9%,·
O=C(C1CC1)N1CCc2cc(Br)cc(S(=O)(=O)N3CCN(c4cccc(C(F)(F)F)c4)CC3)c21,7.5%,-1.3%,·,·
CCCCOc1cc(C[C@@H]2CNC(=O)N2)ccc1OC,1.3%,-2.7%,·,·
O=C(CN1C(=O)c2ccccc2C1=O)NCC(=O)OCC(=O)c1ccc(Br)cc1,-9.0%,0.2%,-72.1%,·
CN(C)c1oc(-c2ccc(OCc3ccc(Cl)cc3)cc2)nc1C#N,20µM*,?,10µM*,-3.3
COc1ccc(OC)c(-n2c(C)nc3cc(C(=O)O)ccc32)c1,-6.1%,5.8%,14.1µM*,19.5
NS(=O)(=O)c1ccc(-c2ccc([As](=O)(O)O)cc2)cc1,7.6%,-1.0%,-2.9%,·
O=C(CN1CC[n+]2c(-c3cccs3)csc21)c1ccc(Br)cc1,0.2%,-1.9%,4.47µM*,27.4
O=C(CSC1=Nc2ccccc2C2=NC(Cc3ccccc3)C(=O)N12)Nc1cccc(Cl)c1 (stereo not given),-17.3%,-5.9%,·,·
N#CCC(=O)N/N=C/c1ccc(N2N=C(c3ccccc3)CC2c2ccccc2)cc1 (stereo not given),·,·,1.12µM*,-32.8

# Source: PubChem (National Center for Advancing Translational Sciences (NCATS))
